Binding signal data for one sequence are collected here from publication PMC7862700, “An all-to-all approach to the identification of sequence-specific readers for epigenetic DNA modifications on cytosine”.

Experiment in all cases: DAPPL (digital affinity profiling via proximity ligation, sequencing); 10 mM Tris-HCl pH 7.5, 50 mM NaCl, 1 mM DTT, 4% glycerol, room temperature, 30 min; GST-TFs on glutathione beads, 16-mer random dsDNA library, 0.1% formaldehyde crosslink after washing; high values mean tight binding
One test addresses T1, FLI1 (Homo sapiens, UniProt Q01543 1-452).
T1 sequence: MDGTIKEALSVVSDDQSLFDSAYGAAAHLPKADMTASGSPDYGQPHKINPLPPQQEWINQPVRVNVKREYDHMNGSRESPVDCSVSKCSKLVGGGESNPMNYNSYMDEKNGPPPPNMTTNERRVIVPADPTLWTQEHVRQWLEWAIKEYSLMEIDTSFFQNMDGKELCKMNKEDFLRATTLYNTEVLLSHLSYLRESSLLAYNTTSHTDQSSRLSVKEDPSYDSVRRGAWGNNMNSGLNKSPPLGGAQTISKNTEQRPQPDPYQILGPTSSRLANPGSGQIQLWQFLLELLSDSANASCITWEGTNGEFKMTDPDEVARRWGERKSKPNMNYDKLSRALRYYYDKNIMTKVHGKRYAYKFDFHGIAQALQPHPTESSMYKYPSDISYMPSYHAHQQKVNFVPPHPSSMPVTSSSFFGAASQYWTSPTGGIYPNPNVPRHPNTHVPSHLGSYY
The following applies: protein: recombinant; tags: N-terminal GST; dsDNA, one strand shown. The procedure, abridged:
(§1)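 Sequencing on an Illumina NextSeq500 followed washing, crosslinking with 0.1% formaldehyde, proximity ligation (BsaI/T4 ligase, 1 h, 37 °C) and PCR amplification of pools that had been incubated for 30 min at room temperature with 200 nmole of a random double-stranded 16-mer DNA library in Tris/NaCl/DTT/glycerol buffer. Each pool held DNA-barcoded human transcription factors, expressed in yeast as GST fusions and captured on glutathione beads, plus a tag-only sample. Binding signal is a hexamer's read frequency for a factor divided by its frequency in the tag-only sample.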

In another test the target is T2, ELK1 (Homo sapiens, UniProt P19419 1-428).
T2 sequence: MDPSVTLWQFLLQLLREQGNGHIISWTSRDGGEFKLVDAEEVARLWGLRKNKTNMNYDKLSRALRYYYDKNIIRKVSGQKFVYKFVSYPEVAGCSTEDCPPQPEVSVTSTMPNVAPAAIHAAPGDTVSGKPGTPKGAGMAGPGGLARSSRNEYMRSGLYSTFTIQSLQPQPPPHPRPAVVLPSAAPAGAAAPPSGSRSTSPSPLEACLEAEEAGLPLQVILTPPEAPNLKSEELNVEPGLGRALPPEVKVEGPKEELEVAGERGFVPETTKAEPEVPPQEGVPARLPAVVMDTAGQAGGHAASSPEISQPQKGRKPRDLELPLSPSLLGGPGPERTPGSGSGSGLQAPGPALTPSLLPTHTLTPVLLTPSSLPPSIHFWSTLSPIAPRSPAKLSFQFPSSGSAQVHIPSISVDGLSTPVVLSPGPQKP
The conditions noted are these: protein: recombinant; tags: N-terminal GST; dsDNA, one strand shown. The method, boiled down:
as §1

For a further test, the target named is T3, GABPA (Homo sapiens, UniProt Q06546 1-454).
T3 sequence: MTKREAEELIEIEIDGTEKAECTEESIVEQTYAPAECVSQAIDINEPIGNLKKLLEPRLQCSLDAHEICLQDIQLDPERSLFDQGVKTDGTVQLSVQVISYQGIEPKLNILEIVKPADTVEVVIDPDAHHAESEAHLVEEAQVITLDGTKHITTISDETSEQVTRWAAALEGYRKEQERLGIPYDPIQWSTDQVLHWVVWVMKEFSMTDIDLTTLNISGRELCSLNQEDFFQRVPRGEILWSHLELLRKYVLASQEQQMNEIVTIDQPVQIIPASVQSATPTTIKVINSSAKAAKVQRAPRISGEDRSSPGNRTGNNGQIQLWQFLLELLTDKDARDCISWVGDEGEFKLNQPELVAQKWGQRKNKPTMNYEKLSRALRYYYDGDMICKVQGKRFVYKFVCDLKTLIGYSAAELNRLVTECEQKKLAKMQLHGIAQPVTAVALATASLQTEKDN
The following applies: protein: recombinant; tags: N-terminal GST; dsDNA, one strand shown. The procedure, abridged:
as §1

The next test has as its target T4, ERG (Homo sapiens, UniProt P11308 1-479).
T4 sequence: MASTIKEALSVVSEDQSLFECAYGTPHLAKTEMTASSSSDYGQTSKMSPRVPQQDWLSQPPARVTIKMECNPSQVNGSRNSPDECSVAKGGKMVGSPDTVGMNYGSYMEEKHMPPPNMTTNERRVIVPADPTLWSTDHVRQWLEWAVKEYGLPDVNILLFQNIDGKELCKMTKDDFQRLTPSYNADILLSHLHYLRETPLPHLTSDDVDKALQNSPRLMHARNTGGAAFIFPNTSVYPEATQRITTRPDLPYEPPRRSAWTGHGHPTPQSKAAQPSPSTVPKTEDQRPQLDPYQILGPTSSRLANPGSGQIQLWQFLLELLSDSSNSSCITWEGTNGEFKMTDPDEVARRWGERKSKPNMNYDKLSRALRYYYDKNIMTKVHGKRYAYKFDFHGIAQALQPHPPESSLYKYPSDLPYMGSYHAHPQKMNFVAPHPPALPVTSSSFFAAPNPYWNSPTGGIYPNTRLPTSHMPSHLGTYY
The conditions noted are these: protein: recombinant; tags: N-terminal GST; dsDNA, one strand shown. The procedure, abridged:
as §1

A further test addresses ELF1 (Homo sapiens, UniProt P32519 1-619). The conditions noted are these: protein: recombinant; tags: N-terminal GST; dsDNA, one strand shown. The procedure, abridged:
as §1

The next test deals with T5, EHF (Homo sapiens, UniProt Q9NZC4 1-300).
T5 sequence: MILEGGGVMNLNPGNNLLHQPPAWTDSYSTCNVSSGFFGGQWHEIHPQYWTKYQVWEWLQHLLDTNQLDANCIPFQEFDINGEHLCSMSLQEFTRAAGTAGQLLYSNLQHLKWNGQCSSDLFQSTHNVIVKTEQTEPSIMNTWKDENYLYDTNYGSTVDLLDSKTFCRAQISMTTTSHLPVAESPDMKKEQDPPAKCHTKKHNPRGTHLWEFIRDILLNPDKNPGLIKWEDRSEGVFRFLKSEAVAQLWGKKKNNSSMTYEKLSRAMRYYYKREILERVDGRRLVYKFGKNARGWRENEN
The conditions noted are these: protein: recombinant; tags: N-terminal GST; dsDNA, one strand shown. The procedure, abridged:
as §1

Another test addresses SPI1 (Homo sapiens, UniProt P17947 1-270). The conditions noted are these: protein: recombinant; tags: N-terminal GST; dsDNA, one strand shown. The procedure, abridged: as §1
A further test deals with SPIB (Homo sapiens, UniProt Q01892 1-262). The following applies: protein: recombinant; tags: N-terminal GST; dsDNA, one strand shown. The procedure, abridged:
as §1

A further test deals with T6, ELK3 (Homo sapiens, UniProt P41970 1-407).
T6 sequence: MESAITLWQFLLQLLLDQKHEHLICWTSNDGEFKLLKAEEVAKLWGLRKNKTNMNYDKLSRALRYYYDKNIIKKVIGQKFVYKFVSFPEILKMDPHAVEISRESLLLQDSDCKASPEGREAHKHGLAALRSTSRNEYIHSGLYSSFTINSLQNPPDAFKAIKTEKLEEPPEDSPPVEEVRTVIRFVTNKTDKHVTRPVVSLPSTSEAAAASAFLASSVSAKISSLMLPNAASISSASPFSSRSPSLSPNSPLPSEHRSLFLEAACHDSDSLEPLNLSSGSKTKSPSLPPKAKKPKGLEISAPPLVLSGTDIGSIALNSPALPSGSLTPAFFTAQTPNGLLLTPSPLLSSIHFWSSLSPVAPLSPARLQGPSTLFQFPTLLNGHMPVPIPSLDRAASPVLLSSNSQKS
The following applies: protein: recombinant; tags: N-terminal GST; dsDNA, one strand shown. The procedure, abridged: as §1

Another test has as its target T7, FEV (Homo sapiens, UniProt Q99581 1-238).
T7 sequence: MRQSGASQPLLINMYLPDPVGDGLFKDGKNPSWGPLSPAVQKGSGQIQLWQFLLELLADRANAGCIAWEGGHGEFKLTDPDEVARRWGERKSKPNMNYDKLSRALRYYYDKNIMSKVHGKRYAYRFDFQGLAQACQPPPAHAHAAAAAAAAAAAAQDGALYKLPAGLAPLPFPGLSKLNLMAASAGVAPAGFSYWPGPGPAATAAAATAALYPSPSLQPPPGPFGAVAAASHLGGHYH
The following applies: protein: recombinant; tags: N-terminal GST; dsDNA, one strand shown. The procedure, abridged: as §1

Another test concerns the target ETV5 (Homo sapiens, UniProt P41161 1-510). The conditions noted are these: protein: recombinant; tags: N-terminal GST; dsDNA, one strand shown. The procedure, abridged: as §1
The target of the next test is HSF1 (Homo sapiens, UniProt Q00613 1-529). The following applies: protein: recombinant; tags: N-terminal GST; chain copies: 3; dsDNA, one strand shown. The procedure, abridged:
as §1

A further test deals with T8, SPIC (Homo sapiens, UniProt Q8N5J4 1-248).
T8 sequence: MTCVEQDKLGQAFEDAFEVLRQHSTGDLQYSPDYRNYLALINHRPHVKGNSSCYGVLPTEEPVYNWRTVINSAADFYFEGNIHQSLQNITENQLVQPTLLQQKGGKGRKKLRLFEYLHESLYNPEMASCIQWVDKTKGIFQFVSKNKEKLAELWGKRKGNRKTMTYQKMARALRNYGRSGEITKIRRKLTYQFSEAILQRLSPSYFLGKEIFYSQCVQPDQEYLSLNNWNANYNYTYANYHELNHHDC
The conditions noted are these: protein: recombinant; tags: N-terminal GST; dsDNA, one strand shown. The method, boiled down: as §1

The target of another test is ELF4 (Homo sapiens, UniProt Q99607 1-663). The conditions noted are these: protein: recombinant; tags: N-terminal GST; dsDNA, one strand shown. The procedure, abridged:
as §1

Another test has as its target T9, ELK4 (Homo sapiens, UniProt P28324-2 1-405).
T9 sequence: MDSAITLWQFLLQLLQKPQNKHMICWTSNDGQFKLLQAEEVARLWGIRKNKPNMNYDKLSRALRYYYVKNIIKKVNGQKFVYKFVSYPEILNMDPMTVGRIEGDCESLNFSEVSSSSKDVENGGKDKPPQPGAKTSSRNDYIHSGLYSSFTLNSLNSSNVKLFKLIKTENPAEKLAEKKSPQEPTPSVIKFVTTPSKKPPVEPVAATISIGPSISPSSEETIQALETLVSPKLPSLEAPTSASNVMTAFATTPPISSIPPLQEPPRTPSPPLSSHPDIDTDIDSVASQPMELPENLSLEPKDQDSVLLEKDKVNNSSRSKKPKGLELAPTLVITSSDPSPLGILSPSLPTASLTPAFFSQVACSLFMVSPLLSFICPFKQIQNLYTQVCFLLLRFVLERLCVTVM
The conditions noted are these: protein: recombinant; tags: N-terminal GST; dsDNA, one strand shown. The procedure, abridged: as §1

Another test addresses T10, ETV2 (Homo sapiens, UniProt O00321 1-342).
T10 sequence: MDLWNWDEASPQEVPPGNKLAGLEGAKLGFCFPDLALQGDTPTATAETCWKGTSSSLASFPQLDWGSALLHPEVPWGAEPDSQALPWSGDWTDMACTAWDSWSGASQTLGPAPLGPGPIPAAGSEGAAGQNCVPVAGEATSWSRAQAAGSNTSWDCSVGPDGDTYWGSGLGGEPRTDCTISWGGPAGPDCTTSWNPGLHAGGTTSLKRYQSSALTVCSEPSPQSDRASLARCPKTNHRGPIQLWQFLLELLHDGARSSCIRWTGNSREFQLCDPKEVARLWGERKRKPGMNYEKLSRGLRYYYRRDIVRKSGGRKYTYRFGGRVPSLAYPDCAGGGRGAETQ
The conditions noted are these: protein: recombinant; tags: N-terminal GST; dsDNA, one strand shown. The method, boiled down: as §1

The next test concerns the target T11, ELF3 (Homo sapiens, UniProt P78545 1-371).
T11 sequence: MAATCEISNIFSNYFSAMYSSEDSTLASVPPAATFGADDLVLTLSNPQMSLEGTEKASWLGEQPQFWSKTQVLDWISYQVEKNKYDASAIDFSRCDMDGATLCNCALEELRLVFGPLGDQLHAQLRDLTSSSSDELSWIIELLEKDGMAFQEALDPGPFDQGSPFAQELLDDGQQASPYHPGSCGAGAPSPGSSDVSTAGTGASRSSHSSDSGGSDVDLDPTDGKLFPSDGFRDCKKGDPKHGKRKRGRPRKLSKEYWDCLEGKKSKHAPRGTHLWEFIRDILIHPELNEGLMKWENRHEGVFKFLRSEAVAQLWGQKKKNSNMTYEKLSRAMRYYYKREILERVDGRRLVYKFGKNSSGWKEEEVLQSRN
The following applies: protein: recombinant; tags: N-terminal GST; dsDNA, one strand shown. The procedure, abridged: as §1

In another test the target is ETV1 (Homo sapiens, UniProt P50549 1-477). The following applies: protein: recombinant; tags: N-terminal GST; dsDNA, one strand shown. The method, boiled down:
as §1

ELF4, sequence (Q99607 whole entry): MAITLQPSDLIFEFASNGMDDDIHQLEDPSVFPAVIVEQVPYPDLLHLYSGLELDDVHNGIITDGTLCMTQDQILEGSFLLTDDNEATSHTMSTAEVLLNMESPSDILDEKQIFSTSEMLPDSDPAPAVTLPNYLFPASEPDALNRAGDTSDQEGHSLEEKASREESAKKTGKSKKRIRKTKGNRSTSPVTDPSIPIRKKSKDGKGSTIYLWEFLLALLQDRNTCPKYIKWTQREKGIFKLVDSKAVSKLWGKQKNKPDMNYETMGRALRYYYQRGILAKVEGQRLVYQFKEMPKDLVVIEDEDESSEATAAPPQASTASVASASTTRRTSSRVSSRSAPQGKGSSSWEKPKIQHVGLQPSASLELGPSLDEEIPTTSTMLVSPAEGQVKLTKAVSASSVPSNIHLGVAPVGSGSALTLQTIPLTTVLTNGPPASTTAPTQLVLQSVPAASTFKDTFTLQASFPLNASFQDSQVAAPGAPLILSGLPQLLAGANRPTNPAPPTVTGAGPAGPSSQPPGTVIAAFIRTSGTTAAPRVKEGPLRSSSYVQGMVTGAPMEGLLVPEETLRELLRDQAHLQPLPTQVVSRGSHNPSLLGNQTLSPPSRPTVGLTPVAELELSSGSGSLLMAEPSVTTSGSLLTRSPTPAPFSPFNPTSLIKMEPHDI
HSF1, sequence (Q00613 whole entry): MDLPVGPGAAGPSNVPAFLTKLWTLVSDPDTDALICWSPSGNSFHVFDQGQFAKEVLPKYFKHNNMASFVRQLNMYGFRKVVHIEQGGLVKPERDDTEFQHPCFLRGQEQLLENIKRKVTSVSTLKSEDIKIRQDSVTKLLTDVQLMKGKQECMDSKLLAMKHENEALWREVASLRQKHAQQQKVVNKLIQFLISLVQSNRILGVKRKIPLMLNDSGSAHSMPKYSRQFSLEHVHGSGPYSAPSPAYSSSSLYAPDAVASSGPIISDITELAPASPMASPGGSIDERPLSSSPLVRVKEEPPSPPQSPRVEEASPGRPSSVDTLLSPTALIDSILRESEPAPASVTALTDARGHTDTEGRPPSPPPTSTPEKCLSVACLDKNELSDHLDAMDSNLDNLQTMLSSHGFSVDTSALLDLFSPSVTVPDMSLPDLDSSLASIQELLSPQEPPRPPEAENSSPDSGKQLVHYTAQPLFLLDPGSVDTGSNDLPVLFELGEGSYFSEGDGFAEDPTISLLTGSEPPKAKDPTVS
ETV1, sequence (P50549 whole entry): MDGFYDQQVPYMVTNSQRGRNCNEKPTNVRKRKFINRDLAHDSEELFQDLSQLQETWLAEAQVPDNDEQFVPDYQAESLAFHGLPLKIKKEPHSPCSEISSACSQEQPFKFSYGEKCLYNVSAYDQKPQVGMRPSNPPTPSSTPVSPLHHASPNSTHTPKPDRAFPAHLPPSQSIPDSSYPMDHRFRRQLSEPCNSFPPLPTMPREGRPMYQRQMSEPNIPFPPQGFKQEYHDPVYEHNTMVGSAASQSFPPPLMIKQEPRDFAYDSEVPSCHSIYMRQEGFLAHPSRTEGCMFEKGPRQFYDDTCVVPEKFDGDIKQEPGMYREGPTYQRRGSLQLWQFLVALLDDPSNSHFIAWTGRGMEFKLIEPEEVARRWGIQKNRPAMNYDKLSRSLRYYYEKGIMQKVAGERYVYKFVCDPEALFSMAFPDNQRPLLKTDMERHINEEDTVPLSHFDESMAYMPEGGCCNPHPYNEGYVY
ETV5, sequence (P41161 whole entry): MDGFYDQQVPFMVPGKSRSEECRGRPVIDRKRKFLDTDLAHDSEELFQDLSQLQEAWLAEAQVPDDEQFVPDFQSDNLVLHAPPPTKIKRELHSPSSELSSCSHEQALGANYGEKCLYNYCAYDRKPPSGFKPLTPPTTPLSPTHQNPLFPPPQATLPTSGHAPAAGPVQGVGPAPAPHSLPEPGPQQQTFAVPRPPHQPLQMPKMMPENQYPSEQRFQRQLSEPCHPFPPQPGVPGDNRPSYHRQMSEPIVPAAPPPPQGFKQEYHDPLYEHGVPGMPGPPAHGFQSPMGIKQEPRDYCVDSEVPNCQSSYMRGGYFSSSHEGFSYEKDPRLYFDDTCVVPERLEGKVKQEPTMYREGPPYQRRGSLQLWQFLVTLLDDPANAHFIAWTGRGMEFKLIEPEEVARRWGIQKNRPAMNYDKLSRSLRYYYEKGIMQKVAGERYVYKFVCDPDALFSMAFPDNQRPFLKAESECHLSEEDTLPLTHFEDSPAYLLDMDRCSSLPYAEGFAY
SPIB, sequence (Q01892 whole entry): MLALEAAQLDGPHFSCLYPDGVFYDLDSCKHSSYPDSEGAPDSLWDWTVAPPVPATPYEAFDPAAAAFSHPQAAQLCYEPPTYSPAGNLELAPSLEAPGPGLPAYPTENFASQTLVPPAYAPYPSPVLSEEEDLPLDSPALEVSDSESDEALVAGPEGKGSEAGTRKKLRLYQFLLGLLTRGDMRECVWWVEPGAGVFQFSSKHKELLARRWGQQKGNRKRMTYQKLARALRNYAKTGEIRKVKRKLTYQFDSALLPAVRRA
ELF1, sequence (P32519 whole entry): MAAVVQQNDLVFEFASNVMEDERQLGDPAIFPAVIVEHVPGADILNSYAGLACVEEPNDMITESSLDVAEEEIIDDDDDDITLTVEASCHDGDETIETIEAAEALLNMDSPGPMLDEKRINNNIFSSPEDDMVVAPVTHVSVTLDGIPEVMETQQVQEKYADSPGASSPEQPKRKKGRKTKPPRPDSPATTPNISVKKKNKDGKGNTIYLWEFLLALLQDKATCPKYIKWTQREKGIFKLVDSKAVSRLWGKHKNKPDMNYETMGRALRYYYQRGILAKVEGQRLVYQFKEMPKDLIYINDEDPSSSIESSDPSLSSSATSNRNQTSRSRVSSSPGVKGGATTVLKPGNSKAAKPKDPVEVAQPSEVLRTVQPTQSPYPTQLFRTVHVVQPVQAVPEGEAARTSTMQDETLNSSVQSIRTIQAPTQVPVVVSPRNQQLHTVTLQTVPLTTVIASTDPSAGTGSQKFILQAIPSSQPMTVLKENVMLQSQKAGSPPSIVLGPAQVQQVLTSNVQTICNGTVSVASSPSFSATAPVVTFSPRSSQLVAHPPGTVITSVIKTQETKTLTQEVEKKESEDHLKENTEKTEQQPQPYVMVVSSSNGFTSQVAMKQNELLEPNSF

TGCCGC: the binding signal was 1.33 fold enrichment (6-mer frequency, TF over GST control) with FLI1; 1.3 fold enrichment (6-mer frequency, TF over GST control) in the test with ELK1; 1.33 fold enrichment (6-mer frequency, TF over GST control) with GABPA; 1.24 fold enrichment (6-mer frequency, TF over GST control) with ERG; 1.28 fold enrichment (6-mer frequency, TF over GST control) with ELF1; 1.28 fold enrichment (6-mer frequency, TF over GST control) with EHF. Moreover, the binding signal with SPI1 was 1.37 fold enrichment (6-mer frequency, TF over GST control); with SPIB, 1.36 fold enrichment (6-mer frequency, TF over GST control); in the test with ELK3, 1.26 fold enrichment (6-mer frequency, TF over GST control); with FEV it was 1.27 fold enrichment (6-mer frequency, TF over GST control); with ETV5, 1.23 fold enrichment (6-mer frequency, TF over GST control); in the test with HSF1, 1.03 fold enrichment (6-mer frequency, TF over GST control). Further, the binding signal with SPIC is 1.15 fold enrichment (6-mer frequency, TF over GST control); in the test with ELF4, 1.35 fold enrichment (6-mer frequency, TF over GST control); with ELK4, 1.23 fold enrichment (6-mer frequency, TF over GST control); with ETV2, 1.06 fold enrichment (6-mer frequency, TF over GST control); with ELF3, 1.07 fold enrichment (6-mer frequency, TF over GST control); with ETV1 it was 1.3 fold enrichment (6-mer frequency, TF over GST control).
